High-throughput results (PubChem BioAssay)
The list is not random: actives were taken first. Their share in the collection is about 3.5%.
mHTT-CaM PPI inh: disrupts binding of mutant huntingtin to calmodulin; P42858; AlphaScreen His-mHTT/GST-CaM binding, luminescence; inhibition, % at 15 µM; 3.6% of 190,000 active;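 also: 0% = both proteins with DMSO and 100% = one protein alone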
Pf apPOL block: Pf-apPOL DNA polymerase inhibition; Recombinant Pf-apPOL, molecular beacon fluorescence, 1.5 h; inhibition, % at 10 µM; 0.25% of 210,000 active; AID 1794808
Starred values were filed as active, the others as inactive; i = inactive; . = not tested or not shown. Rule as the data show it: active = inhibition above about 50%; inactive = the rest.

SMILES | mHTT-CaM PPI inh | Pf apPOL block
Nc1ccc(-c2nc3ccc(N)cc3[nH]2)cc1 | 22 | -8
CC(C)(C)N=C1Nc2ccccc2NC12CCCN(C(=O)c1ccncc1)C2 (stereo not drawn) | 18 | 16
Cc1ccc(C2=NN(C(=O)c3ccccc3Cl)C(O)(C(F)(F)F)C2)cc1 (stereo not drawn) | -1 | 0
CC(C)CC(=O)N1CCc2c(c(C(=O)NCc3ccccc3)nn2C)C1 | 18 | -7
Cc1ccc(NC(=O)c2cccc(Cl)c2)c(Br)c1 | -14 | -2
O=C(Nc1nc(-c2cc(Cl)ccc2Cl)cs1)c1ccc(N2C(=O)CCC2=O)cc1 | -6 | 0
COc1ccc(C2Nc3ccccc3C3C=CCC32)cc1[N+](=O)[O-] (stereo not drawn) | 86* | 0
COCCN1C(=O)C(=O)C(=C(O)c2ccccc2)C1c1ccc(O)c(OC)c1 (stereo not drawn) | -2 | 3
CC1CCN(S(=O)(=O)c2ccc(C(=O)Nc3nc(-c4ccccn4)cs3)cc2)CC1 | 98* | -3
Cn1c(N2CCC(C(=O)N3CCN(Cc4ccccc4)CC3)CC2)cc(=O)n(C)c1=O | 38 | 1
O=C(O)C1CSC(c2cc(Br)ccc2O)N1 (stereo not drawn) | 56* | 8
Cc1ccc(C(O)C#CC(O)(c2ccccc2)c2ccccc2)o1 (stereo not drawn) | 58* | -9
Cc1cc(C)n(-c2ccnc(NCCc3ccccn3)n2)n1 | -2 | -5
COc1ccc(OC(NC(=O)/C=C/c2ccccc2)C(Cl)(Cl)Cl)cc1 (stereo not drawn) | 51* | 1
O=C(O)c1oc(=O)c2ccccc2c1-c1ccccc1 | -10 | -13
COc1ccc(CN(CCC(c2ccc3c(c2)OCO3)c2ccccc2OC)C(C)=O)cc1OC (stereo not drawn) | 68* | -6
CC(=O)Nc1cc(C(=O)N2CCN(c3cccc(C)c3)CC2)c2ccc(C)nc2c1 | 68* | -402
COc1ccc(NC(=O)c2ccc(-c3ccc([N+](=O)[O-])cc3OC)o2)cc1Cl | 42 | -7
O=C(c1ccc(F)cc1)N1CCN(Cc2noc(-c3ccc(Cl)cc3)n2)CC1 | 4 | -9
O=C(CCc1nc2ccccc2n(Cc2c(F)cccc2Cl)c1=O)NCc1ccccc1 | 55* | -7
O=C(NCC1CC1)C1CC(=O)N(c2ccc3c(c2)CCN3C(=O)C2CCC2)C1 (stereo not drawn) | 2 | -1
O=C(c1cc2ccccc2[nH]1)N1CCN(C(=O)c2ccc(Br)o2)CC1 | -3 | 2
Clc1ccc(Nc2nc(Oc3ccccc3)nc(N3CCOCC3)n2)cc1 | -2 | -3
CC(C)CC(C(=O)Nc1cccc(Cl)c1)N1C(=O)c2ccccc2C1=O (stereo not drawn) | 63* | 1
Cc1cc2n(n1)CCC(=O)N2CCCC(=O)N1CCN(c2cc(Cl)ccc2C)CC1 | 84* | -6
SMILES | mHTT-CaM PPI inh | Pf apPOL block
CSc1nnc(-c2nn(C)c3c2CN(C(=O)CCc2ccccc2)CC3)n1C | 2 | -7
Cc1cc(C2CCCN2C(=O)c2cc(C(F)(F)F)n(C)n2)no1 (stereo not drawn) | -5 | -1
Cc1ccc(N2C=C(C#N)S(=O)(=O)c3ccc(F)cc32)cc1F | -4 | 0
Cc1cccc(NC(=O)CN(C)S(=O)(=O)c2ccc3[nH]c4c(c3c2)CCCC4)c1 | 64* | 3
S=c1[nH]nc(-c2ccco2)n1/N=C/C=C/c1ccco1 | i | .
C#CCOCC1CCCN(C(=O)c2cnccn2)C1 (stereo not drawn) | 8 | 0
COc1cccc(N2COc3cc(C)c(Cl)c(C)c3C2)c1 | 98* | -4
O=C(Cc1ccc([N+](=O)[O-])cc1)NCCOc1ccc(F)cc1 | -6 | -9
O=c1[nH]c2ccc(S(=O)(=O)NCc3ccco3)cc2s1 | -1 | 2
O=C1C2C3C=CC(C3)C2C(=O)C2C3C=CC(C3)C12 (stereo not drawn) | . | 7
COc1ccc(-n2c(C)cc(/C=C/[N+](=O)[O-])c2C)cc1Cl | 75* | -2
CC(C)CNC(=O)C1CC(=O)N(CCc2c[nH]c3ccc(Cl)cc23)C1 (stereo not drawn) | 14 | -1
O=C(Sc1n[nH]c(=O)[nH]c1=O)c1cccc(Br)c1 | 4 | -5
CCOc1ccc(C(=O)Nc2cccc(C)n2)cc1OCC | 1 | -4
CCC(=O)N(C)CC(=O)N1N=C(c2ccc(C)c(C)c2)CC1c1ccccc1 (stereo not drawn) | 56* | 1
CCOc1ccccc1NS(=O)(=O)c1ccccc1[N+](=O)[O-] | 7 | -12
